High-throughput results (PubChem)
Rows were chosen to be rich in hits. Some 4.9% of all compounds tested hit in one or more screens of this group.
NALP1 inh = NALP1 inflammasome inhibitors in reconstituted yeast, colorimetric, S. cerevisiae, triplicate retest; actives 0.61% (n = 280,000); inhibition, % at 10 µM; S. cerevisiae NALP1/ASC/caspase-1 growth, X-gal OD620, 72 h; in the data active means inhibition mostly above about 24%, no sharp cut-off; inactive means mostly below about 32%
NALP3 yeast inh = NALP3 inflammasome inhibitors in reconstituted yeast, primary screen, luminescence, uHTS | Yeast reconstituted NLRP3/ASC/caspase-1, beta-gal luminescence, 24 h | inhibition, % at 10 µM | actives 0.39% (n = 330,000);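 active means inhibition of 50% or more; inactive means inhibition below 50%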;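 further: plate controls were induced DMSO wells for no effect and uninduced yeast grown without galactose for full effect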
tim10-1 inh = growth inhibitors of tim10-1 mutant yeast, primary screen, luminescence, uHTS; S. cerevisiae tim10-1 ts strain growth, BacTiter-Glo, 24 h; actives 2.2% (n = 330,000); inhibition, % at 20 µM;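 active means inhibition of at least 40%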;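 further: mutant grown at 25 °C; 0% = DMSO wells with yeast and 100% = wells holding no yeast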
SKKanGAS inh = S. pyogenes SKKanGAS growth inhibitors in kanamycin, primary screen, streptokinase expression inhibitor project, SKKanGAS strain, BacTiter-Glo luminescence; 6 h; AID 1662, 2009; inhibition, % at 7.5 µM; actives 1.3% (n = 300,000);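 active means mean replicate score, as percent of positive control median, at least 50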;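 further: strain carries kanamycin resistance gene driven by streptokinase promoter and grows in 40 µg/ml kanamycin; loss of luminescence reflects streptokinase promoter inhibition or plain growth inhibition; 0% = median of DMSO wells and 100% = positive control at its reference dose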
tim23-1 inh = growth inhibitors of tim23-1 mutant yeast, primary screen, luminescence, uHTS. inhibition, % at 20 µM. S. cerevisiae tim23-1 growth, BacTiter-Glo luminescence, 24 h. actives 1.3% (n = 330,000);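 active means growth inhibition of the mutant yeast at or above 50%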;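 further: temperature-sensitive mutant grown at 25 °C; plate controls were DMSO-treated mutant yeast for no effect and medium wells lacking yeast for full effect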
TIM10 inh = growth inhibitors of isogenic TIM10 control yeast, primary screen, counter-screen for tim10-1 yeast inhibitor project, luminescence, uHTS | inhibition, % at 10 µM | actives 1.4% (n = 330,000) | AID 463195, 2010 | S. cerevisiae TIM10 strain growth, BacTiter-Glo luminescence, 24 h;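 active means inhibition of 40% or more at the single tested concentration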;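 further: wild-type TIM10 isogenic control strain grown at permissive 25 °C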
tim10 confirm = growth inhibitors of wild-type TIM10 yeast, confirmation, counter-screen for tim10-1 synthetic lethality project, single concentration, luminescence, S. cerevisiae; shares compounds with TIM10 inh; S. cerevisiae tim10 strain growth, BacTiter-Glo luminescence, 24 h; inhibition, % at 10 µM; actives 63% (n = 4,600);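 active means inhibition of yeast growth at or above a set limit in either of two replicates at 10 µM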;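 further: this counterscreen used the strain with wild-type TIM10; 0% = yeast with DMSO and 100% = medium wells lacking yeast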
tim23-1 conf = tim23-1 mutant yeast growth inhibitors, confirmation, luminescence, single concentration; S. cerevisiae tim23-1 growth, BacTiter-Glo luminescence, 24 h; shares compounds with tim23-1 inh; inhibition, % at 20 µM; actives 83% (n = 4,400);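 active means inhibition above about 39% in either of two replicate wells at 20 µM, limit read from the data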;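 further: temperature-sensitive tim23-1 mutant grown at 25 °C; 0% = DMSO wells with yeast and 100% = medium wells without yeast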
The depositor's hits bear a star; / = no result given.

SMILES | NALP1 inh | NALP3 yeast inh | tim10-1 inh | SKKanGAS inh | tim23-1 inh | TIM10 inh | tim10 confirm | tim23-1 conf
CCn1cnnc1SCC(=O)c1c(N)n(C2CC2)c(=O)[nH]c1=O | / | 16 | -9 | / | -6 | -2 | / | /
c1csc(C2Nc3ccccc3-c3nc4ccccc4n32)c1 (configuration not stated) | 68 | 4 | 38 | 3 | 34 | 22 | / | /
CC(C)OC(=O)c1cc2ccccc2[nH]1 | 18 | 32 | 6 | -1 | 16 | -4 | / | /
COc1ccc(NC(=O)CSc2nc(O)cc(=O)n2C)cc1 | 23 | 12 | 9 | 12 | 12 | 6 | / | /
COc1cccc(/C=N/NC(=O)C(=O)Nc2ccccc2OC(F)(F)C(F)F)c1O | 10 | 17 | -2 | 38 | 54* | 45* | 56* | 61*
CC(C)=CCc1c(O)ccc(C(=O)Cc2ccccc2)c1O | 21 | 20 | 19 | 23 | 67* | 41* | 58* | -32
CC(=O)Nc1sc2c(c1C(c1ccc(Cl)cc1)N1CCOCC1)CCCC2 (configuration not stated) | -1 | 16 | 29 | 34 | 51* | 41* | -53 | 55*
CS(=O)(=O)N1CCC(Oc2ccccc2C(=O)N2CCCCC2CO)CC1 (configuration not stated) | -6 | 0 | -13 | 2 | 7 | 8 | / | /
Cc1ccc(-n2c(-c3ccc(Cl)cc3)n[nH]c2=S)c(C)c1 | -12 | 1 | 24 | -4 | 55* | 47* | 49* | 42*
CC(=O)c1c(O)cc(=O)n(-c2ccccc2)c1-c1ccc(C)cc1 | -2 | -6 | 2 | -3 | -1 | 8 | / | /
Cc1ccc(/C=N/NC(=O)c2ccc3ccccc3c2)s1 | 11 | 46 | -2 | -1 | 68* | 41* | 32* | 73*
COc1ccc(OC)c(NC(=O)COC(=O)[C@H](Cc2ccccc2)NC(=O)c2ccco2)c1 | / | 25 | -17 | / | 20 | -9 | / | /
CCOC(=O)/C(=C\c1ccc(OC)c(OC)c1)C(=O)c1cccnc1 | 4 | 27 | 35 | -5 | 59* | 50* | 48* | 56*
CC(NC(=O)c1ccc([N+](=O)[O-])o1)C12CC3CC(CC(C3)C1)C2 (configuration not stated) | 10 | 25 | -6 | 57* | 61* | 45* | 59* | -5
CCCCCCCCC1=NCCc2c1[nH]c1ccccc21 | -47 | 19 | 38 | 8 | 57* | 45* | 13 | 43*
Cc1ccsc1/C=N/NC(=O)c1ccc2c(c1)OCCO2 | 0 | 30 | 30 | 3 | 56* | 49* | 52* | 72*
Cc1ccc(/C=N/NC(=O)c2ccc3c(c2)OCCO3)s1 | 11 | 35 | -18 | 17 | 59* | 44* | 32 | 65*
Cc1c(C2(O)CCCCC2)[nH]c2ccc(C(F)(F)F)cc12 | / | 45 | 39 | / | 82* | 59* | 67* | 65*
O=C(NCC1CC1(Cl)Cl)Nc1ccc(Cl)c(Cl)c1 (configuration not stated) | 9 | 34 | 38 | 39 | 80* | 48* | 45* | 71*
Cc1cc(-c2c(C)[nH]n(-c3ccccc3)c2=O)n(-c2ccccc2)n1 | 3 | 14 | 9 | 0 | 4 | -9 | / | /
O=C(NCCc1cnn(-c2ccccc2)c1)c1cc(COc2c(F)cccc2F)on1 | 1 | 34 | 29 | -2 | 52* | 68* | 53* | 68*
CCOC(=O)c1c(C)[nH]c(C)c1S(=O)(=O)N1CCN(c2ccc([N+](=O)[O-])cc2)CC1 | 14 | 11 | 11 | 1 | 14 | 13 | / | /
O=C(CN1CCN(C(=O)CCC(=O)N2CCC(c3ccccc3)=N2)CC1)Nc1ccc(F)cc1 | / | -2 | 3 | / | -3 | 0 | / | /
O=C1N[C@H](Cc2ccccc2)COC(=O)[C@H](Cc2ccc(F)cc2)CC/C=C/C[C@@H]1CC(=O)N(CCO)Cc1ccccc1 | / | 11 | 16 | / | 28 | 7 | / | /
O=[N+]([O-])c1ccc(/C=N/Nc2ccc3ccccc3c2)o1 | 3 | 30 | 8 | 19 | 13 | -24 | / | /
SMILES | NALP1 inh | NALP3 yeast inh | tim10-1 inh | SKKanGAS inh | tim23-1 inh | TIM10 inh | tim10 confirm | tim23-1 conf
O=C(C1COc2ccccc2O1)N1CCN(c2ccc([N+](=O)[O-])cc2)CC1 (configuration not stated) | / | 12 | 36 | / | 61* | 43* | 47* | 55*
Cc1ccc(C(=O)O/N=C(\N)Cc2ccc([N+](=O)[O-])cc2)c(Cl)c1 | 7 | 21 | -2 | -8 | 88* | 89* | 96* | 65*
C/C(=N\NC(=O)COc1ccccc1-c1ccccc1)c1cccnc1 | 11 | -3 | 24 | 4 | 34 | 20 | / | /
N#Cc1ccc(C(=O)Nc2cc(S(=O)(=O)Nc3ccc(Cl)cc3)ccc2N2CCCCC2)cc1 | 9 | -1 | -5 | 10 | -20 | -11 | / | /
N/C(Cc1ccc([N+](=O)[O-])cc1)=N\OC(=O)c1ccc(Br)cc1 | 38 | 18 | 24 | -5 | 83* | 92* | 94* | 32
O=C(CCCn1c(=S)[nH]c2cc3c(cc2c1=O)OCO3)NCCc1ccccc1Cl | -7 | -8 | 16 | 23 | 11 | 13 | / | /
O=C(CN(c1cccc(Cl)c1)S(=O)(=O)c1ccc(Cl)cc1)N1CCc2ccccc2C1 | 18 | -3 | 14 | 6 | 28 | 13 | / | /
O=C(/C=C/c1ccccn1)c1cc(Cl)cc(Cl)c1O | 1 | 3 | 37 | -2 | 63* | 61* | 53* | 24
Cc1csc(NC(=O)c2cccs2)n1 | 13 | 28 | 5 | 0 | 42 | 30 | / | /
Cc1ccc(NC(=O)c2ccccc2OCC(=O)Nc2ccccc2F)cc1S(=O)(=O)N(C)C | / | 7 | 6 | / | 3 | 14 | / | /
COC(=O)c1[nH]c2cc(C)ccc2c1NC(=O)CN1CCCc2ccccc21 | 5 | 24 | 38 | 3 | 21 | 19 | / | /
C/C(=N\NC(=S)NCCc1ccccc1)c1cccs1 | 31 | 29 | 39 | 36 | 51* | 41* | -12 | 46*
CCC1(c2ccccc2)ON(c2c(Br)cccc2Br)C1=O (configuration not stated) | / | 13 | -52 | / | 78* | 71* | 56* | -48
